About 83,000 compounds went through this panel and 20% of them were active in at least one assay; those are over-represented in the sample as a whole.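 Single-concentration screen, 48 h exposure, 96-well plates. Endpoint: percent growth. Below 10 = active.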 A number with no mark means an inactive call. The source made the active and inactive calls.
What was measured:
Test in all cases: NCI-60 one-dose screen, 48 h (100 = growth as untreated, 0 = no growth, -100 = all killed)
Details in all cases: 10 µM unless noted
NCI-H23 lung = test system: NCI-H23 lung
NCI-H226 lung = test system: NCI-H226 lung
NCI-H322M lung = test system: NCI-H322M lung
HOP-62 NSCLC = test system: HOP-62 NSCLC
NCI-H460 lung = test system: NCI-H460 lung
HOP-92 NSCLC = test system: HOP-92 NSCLC
NCI-H522 lung = test system: NCI-H522 lung
A549/ATCC NSCLC = test system: A549/ATCC NSCLC
786-0 renal = test system: 786-0 renal
COLO 205 colon = test system: COLO 205 colon
DU-145 prostate = test system: DU-145 prostate
K-562 leukemia = test system: K-562 leukemia
MALME-3M melanoma = test system: MALME-3M melanoma
MDA-MB-231 breast = test system: MDA-MB-231 breast
RXF 393 renal = test system: RXF 393 renal
SF-268 CNS = test system: SF-268 CNS
SF-295 CNS = test system: SF-295 CNS
SF-539 CNS = test system: SF-539 CNS
UACC-257 melanoma = test system: UACC-257 melanoma
M14 melanoma = test system: M14 melanoma

SMILES | growth (NCI-H23 lung) | growth (NCI-H226 lung) | growth (NCI-H322M lung) | growth (HOP-62 NSCLC) | growth (NCI-H460 lung) | growth (HOP-92 NSCLC) | growth (NCI-H522 lung) | growth (A549/ATCC NSCLC) | growth (786-0 renal) | growth (COLO 205 colon) | growth (DU-145 prostate) | growth (K-562 leukemia) | growth (MALME-3M melanoma) | growth (MDA-MB-231 breast) | growth (RXF 393 renal) | growth (SF-268 CNS) | growth (SF-295 CNS) | growth (SF-539 CNS) | growth (UACC-257 melanoma) | growth (M14 melanoma)
Cc1nc(N)nc(SCc2ccccc2)c1Br | 93.7% | 83.7% | 70.3% | 83.1% | 104% | 79.4% | 66.7% | 73.4% | 88.9% | 105% | 104% | 88.4% | 92.6% | 91.1% | 89.6% | 96.1% | 99.1% | 96.4% | 74.1% | 104%
COc1ccc(-c2nn(-c3ccc(NC(=O)Nc4cc(C(F)(F)F)cc(C(F)(F)F)c4)cc3)cc2-c2ccncc2)cc1Cl | 8.51% (active) | 0.753% (active) | 30.9% | 19.5% | -2.26% (active) | -21.6% (active) | -8.92% (active) | 14.6% | 1.94% (active) | -33.4% (active) | 30.4% | 17.2% | 11.4% | 8.03% (active) | -26.2% (active) | 21.8% | 4% (active) | 24.6% | 13.6% | 20.6%
O=[N+]([O-])c1ccccc1NC1c2ccccc2Oc2ccccc21 | 79.1% | 78% | 74.6% | 70% | 15.1% | 48.4% | 26.3% | 44.9% | 94.5% | 69.3% | 58.3% | 11.2% | 48.4% | 71.7% | 81.1% | 41.2% | 23.6% | 58.2% | 74.2% | 36.6%
O=C(Nc1ccc(-n2ccc3c(NC(=O)c4ccccc4)nccc32)cc1)Nc1ccc(Cl)c(Cl)c1 | 42.4% | 68% | -5.58% (active) | -58.1% (active) | -65.4% (active) | -6.97% (active) | -58.6% (active) | -75.8% (active) | -84% (active) | -53.4% (active) | -32.6% (active) | -27.3% (active) | -46.9% (active) | -65.2% (active) | -93.9% (active) | 1.8% (active) | -67% (active) | -58.6% (active) | -69% (active) | -69.8% (active)
CN(C)CCCOc1c(Br)cc(/C=C/C(=O)N(C)CCc2cc(Br)c(OCCCN(C)C)c(Br)c2)cc1Br | 81.5% | 95.7% | 59.5% | 82.3% | 23.1% | 48.7% | 13.5% | 41.5% | 63.7% | 39.3% | 40.5% | -48.7% (active) | -62.4% (active) | 23.7% | 59.6% | 52.5% | 60.9% | -75.5% (active) | 71.7% | -68.1% (active)
O=C(COc1ccc(Cl)cc1)N1CCN(Cc2ccc3c(c2)OCO3)CC1 | 89.8% | 101% | 105% | 101% | 107% | 81.1% | 93.8% | 96.3% | 101% | 96.1% | 113% | 84.8% | 98.4% | 87.2% | 109% | 95.9% | 95.4% | 104% | 103% | 111%
CC(C)CCC[C@@H](C)[C@H]1CC[C@H]2[C@@H]3CC=C4N(c5ccccc5)C(=O)CC[C@]4(C)[C@H]3CC[C@]12C | 97.2% | 99.2% | 98.3% | 98.8% | 111% | 60.2% | 94.1% | 97.4% | 93.9% | 97.9% | 103% | 103% | 97.8% | 111% | 103% | 99.3% | 99% | 101% | 105% | 96.1%
O=S1(=O)N(CCNc2nccc(-c3c(-c4cccc(O)c4)nc4sccn34)n2)CCN1Cc1ccccc1 | 84.1% | 71.2% | 101% | 143% | 42% | 119% | 52.1% | 65.2% | 78.3% | 46.4% | 74.1% | 46.1% | 50.8% | 52.6% | 68.6% | 86% | 62.8% | 63.9% | 37.2% | 28.4%

— PubChem BioAssay (NCI)
